In the supplement of paper PMC10127200 one finds Euclidean distance data, which are given here for 13 molecules.

Counter-ions that a name gives are not always drawn.

What all share (assay): Euclidean distance of Cell Painting phenotypic profile (signed KS, 77 features) to DMSO centroid (dimensionless distance); 5 or 10 uM (library dependent); higher = stronger phenotypic change vs DMSO (phenoactivity)
Holding throughout (details): 48 h

The test system of one experiment is 786-O. The procedure, abridged:
(§1)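 Stained cells were imaged confocally at 20X with 9 fields per well, after 48 h of exposure to library compounds at 10 or 5 uM (set by library; 0.1% DMSO final). The cells were five cancer lines and a healthy fibroblast line. From the images, Harmony extracted 77 features, each expressed as a signed Kolmogorov-Smirnov statistic relative to same-plate vehicle wells. Phenoactivity is measured as Euclidean distance to the median vehicle profile, using plate-position-corrected, correlation-weighted profiles averaged across replicates at the top dose.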

The test system of another experiment is A549. The method in brief: as §1
The next experiment relates to DU145. The procedure, abridged: as §1
A further experiment has as its system FB. The method in brief:
as §1

In a further experiment the test system is HEPG2. The method in brief:
as §1

Another experiment deals with OVCAR4. The method in brief:
as §1

`CN(C)CCN(Cc1ccc(Cl)cc1)c1ccccn1` [Chloropyramine hydrochloride]: the Euclidean distance in the experiment on 786-O was determined as 0.88; in the experiment on A549, 1.23; in the experiment on DU145 it was 1.39; in the experiment on FB, 1.03; with HEPG2, 0.594; with OVCAR4, 1.1.
As for `Cn1c(=O)c2c(ncn2CCO)n(C)c1=O` [Etofylline], the Euclidean distance in the experiment with 786-O worked out at 1.39; in the experiment on A549, 0.749; in the experiment on DU145 it was 1.18; in the experiment on FB, 1.08; in the experiment with HEPG2, 0.452; with OVCAR4 it was 1.26.
As to `C[C@H]1COC2(CCN(c3nc(=O)c4cc(C(F)(F)F)cc([N+](=O)[O-])c4s3)CC2)O1` (racemic) [BTZ043 Racemate], the Euclidean distance with 786-O was determined as 1.5; with A549, 0.656; with DU145 it was 1.01; with FB, 1.47; with HEPG2, 0.565; with OVCAR4, 0.748.
In the case of `O=c1ccc2cc3ccoc3cc2o1` [Psoralen], the Euclidean distance amounted to 1.35 in the experiment with 786-O; 0.643 in the experiment on A549; 0.873 with DU145; 1.16 in the experiment with FB; 1.17 with HEPG2; 1.04 in the experiment with OVCAR4.
With `CC(=O)O[C@]1(C(C)=O)CC[C@H]2[C@@H]3C=C(Cl)C4=CC(=O)CC[C@]4(C)[C@H]3CC[C@@]21C` [Chlormadinone acetate], the Euclidean distance in the experiment on 786-O was 1.27; in the experiment on A549 it was 1.1; with DU145, 1.72; in the experiment on FB it was 1.26; in the experiment on HEPG2, 0.98; with OVCAR4, 0.962.
For the molecule `CNC(=O)[C@H](Cc1c[nH]c2ccccc12)NC(=O)[C@@H](CC(=O)NO)CC(C)C` [Ilomastat (GM6001. Galardin)], the Euclidean distance with 786-O turned out to be 1.02; in the experiment with A549 it was 1.06; in the experiment with DU145, 1.22; with FB, 0.836; in the experiment on HEPG2, 0.633; in the experiment on OVCAR4, 1.3.
In the case of `CN(C)[C@@H]1C(O)=C(C(N)=O)C(=O)[C@@]2(O)C(O)=C3C(=O)c4c(O)cccc4[C@@](C)(O)[C@H]3[C@H](O)[C@@H]12` [Oxytetracycline Dihydrate], the Euclidean distance in the experiment on 786-O came to 1.33; with A549 it was 0.832; with DU145, 1.09; with FB, 1.19; in the experiment with HEPG2, 1.9; with OVCAR4, 1.3.
As for `Clc1ccc2c(c1)CCc1cccnc1C2=C1CCNCC1` [Desloratadine], the Euclidean distance in the experiment with 786-O is 1.38; in the experiment on A549 it was 0.811; with DU145 it was 1.51; in the experiment on FB, 1.83; with HEPG2 it was 2.17; in the experiment with OVCAR4 it was 1.88.
For `O=C(O)CC[C@H]1CC[C@@](c2cc(F)ccc2F)(S(=O)(=O)c2ccc(Cl)cc2)CC1`, the Euclidean distance was determined as 1.76 in the experiment on 786-O; 1.71 in the experiment on A549; 0.876 in the experiment on DU145; 1.8 in the experiment on FB; 1.76 in the experiment with HEPG2; 1.58 in the experiment on OVCAR4.
In the case of `CC1(C)O[C@H]2CC(=O)OC[C@]23[C@H]2CC[C@@]4(C)[C@H](c5ccoc5)OC(=O)[C@H]5O[C@]54[C@]2(C)C(=O)C[C@@H]13` [Limonin], the Euclidean distance with 786-O was 0.804; with A549, 0.714; in the experiment with DU145 it was 0.885; in the experiment on FB it was 0.843; in the experiment with HEPG2 it was 1.05; with OVCAR4, 1.05.
With `O=C(O)[C@H]1O[C@@H](Oc2cc3oc(-c4ccccc4)cc(=O)c3c(O)c2O)[C@H](O)[C@@H](O)[C@@H]1O` [Baicalin], the Euclidean distance in the experiment with 786-O was determined as 1.89; with A549, 0.742; in the experiment with DU145, 1.25; in the experiment on FB it was 1.48; with HEPG2 it was 0.763; with OVCAR4 it was 1.22.
Consider `Cc1nc(Nc2ncc(C(=O)Nc3c(C)cccc3Cl)s2)cc(N2CCN(CCO)CC2)n1` [Dasatinib hydrochloride], for which the Euclidean distance with 786-O was 3.83; in the experiment on A549 it was 4.46; in the experiment with DU145, 4.71; with FB, 3.53; in the experiment with HEPG2, 2.21; with OVCAR4 it was 4.45.
Turning to `CN(C)c1ccc2nc3ccc(=[N+](C)C)cc-3sc2c1` [Methylene Blue], the Euclidean distance with 786-O was 2.57; in the experiment with A549 it was 2.62; with DU145 it was 1.71; in the experiment with FB, 3.26; in the experiment with HEPG2, 2.63; in the experiment with OVCAR4 it was 2.92.
